Bioassay records as filed in PubChem BioAssay.
IL-1B inflam inh – qHTS for Inhibitors of Inflammasome Signaling: IL-1-beta AlphaLISA Primary Screen; THP-1 LPS/ATP IL-1B secretion, AlphaLISA, 16 h; stronger effect = lower value; activity change, % at 57.5 µM; 360,000 tested, 4.7% active; in the data active = activity change below about -50%; inconclusive = mostly about -30% to -49%
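Secreted IL-1B measured by AlphaLISA bead assay after 16 h compound exposure of THP-1 cells; compounds (final up to 57.5 uM) added 1 h before LPS (250 ng/mL) and ATP (1.25 mM) stimulation; lower signal means less secretion.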
HT1080NT lethal – qHTS for induction of synthetic lethality in tumor cells producing 2HG: qHTS for the HT-1080-NT fibrosarcoma cell line; HT-1080-NT fibrosarcoma viability, CellTiter-Glo ATP luminescence, 48 h; 360,000 tested, 1.6% active; AID 686970, 2013; Potency, µM (top dose mostly 46.1 µM), for inactives: at the highest dose activity, negative = less viability, most hits filed as cytotoxic;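 also: NT is the 2HG producing partner of a matched IDH1 knockdown line; potency is read from the fitted curve at half-maximal effect; 0% = DMSO-treated cells and -100% = media-only wells without cells; nearly all actives have a fitted effect of over 55% in size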
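A 48-hour cytotoxicity screen used HT-1080-NT cells plated 2 hours before compound delivery. ATP-based CellTiter-Glo luminescence measured viability, normalized to DMSO and no-cell controls.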
DT40 TDP1 CPT – qHTS for Inhibitors of human tyrosyl-DNA phosphodiesterase 1 (TDP1): qHTS in cells in presence of CPT; chicken DT40 Tdp1-/-;hTDP1 cells + 20 nM CPT, ATP luminescence, 48 h; Potency, µM (top dose mostly 46.2 µM), for inactives: at the top dose activity change, negative = growth inhibition, hits mostly inhibitors; 420,000 tested, 12% active; also: potency is read from the fitted curve at half-maximal effect; nearly all actives have a fitted effect of over 55% in size
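Chicken DT40 Tdp1-/- cells stably complemented with human TDP1 were seeded at 400 cells/well in medium containing 20 nM camptothecin, exposed to pin-transferred compounds, and grown at 37 °C for at least 48 hr. Viability was read as ATP luminescence.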
TDP1 cell noCPT – qHTS for Inhibitors of human tyrosyl-DNA phosphodiesterase 1 (TDP1): qHTS in cells in absence of CPT; DT40 Tdp1-/- hTDP1 cells, no CPT, ATP luminescence, 48 h; Potency, µM (top dose mostly 46.2 µM), without a hit: at the highest dose activity change, negative = growth inhibition, actives largely listed as inhibitors; 420,000 tested, 15% active; AID 686978, 2013; also: potency is read from the fitted curve at half-maximal effect; nearly all actives have a fitted effect of over 55% in size
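Compound effects on proliferation are scored in DT40 Tdp1-/-;hTDP1 cells in the absence of CPT. ATP levels (CellTiter-Glo luminescence) are recorded after a ≥48 hr, 37 °C incubation.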
HT1080 IDH1KD tx – qHTS for induction of synthetic lethality in tumor cells producing 2HG: qHTS for the HT-1080-IDH1KD cell line | HT-1080 IDH1 knockdown viability, ATP luminescence, 48 h | Potency, µM (highest dose often 46.1 µM), for the others: at the highest dose activity, negative = toxicity, hits mostly cytotoxic | 360,000 tested, 2% active | AID 686971, 2013;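 also: potency is read from the fitted curve at half-maximal effect; 0% = DMSO wells and -100% = cell-free medium wells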
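Using the IDH1-knockdown HT-1080 line run in the same batch and compound series as the NT line, viability after 48 h at 37 °C was determined by CellTiter-Glo luminescence and expressed as % activity.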
ALOX12 inh – Primary qHTS assay for inhibitors of human arachidonate 12S-lipoxygenase (ALOX12): Round 2. Polyunsaturated fatty acid lipoxygenase ALOX12 (Homo sapiens), P18054. purified 12hLO, xylenol orange hydroperoxide absorbance. Potency, µM (doses to about 108 µM), for the others: at the top dose activity change, negative = inhibition, hits mostly inhibitors. 580,000 tested, 1.1% active. AID 1671190, 2021; also: potency is read from the fitted curve at half-maximal effect
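Hydroperoxide product was detected by ferrous iron/xylenol orange as the 573 to 405 nm absorbance ratio. Arachidonic acid at 40 uM (final) was turned over for 30 min at room temperature by 150 nM human 12hLO, pH 7.0 Hepes buffer, after 15 min compound preincubation.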
Active calls of the source: *; ? = inconclusive; / = no result shown; [ ] = dose if it differs, or a comment. This is one part of a sample in which hits are shown more often than they occur. Unless noted, calls follow the shape of the dose curve; as a rule, active = well fitted curve in the direction sought with a large enough effect; inconclusive = small, poorly fitted or top-dose-only effect, or another doubt; inactive = no such curve, though single readings can be large; an effect the other way counts as inactive or inconclusive. Unless noted, % is scaled to controls: 0 for no effect and ±100 for the full control effect.

SMILES | IL-1B inflam inh | HT1080NT lethal | DT40 TDP1 CPT | TDP1 cell noCPT | HT1080 IDH1KD tx | ALOX12 inh
CCn1c(SCC(=O)Nc2cc(C)c(Cl)cc2OC)nnc1-c1cccc(OC)c1 | / | / | / | / | / | -41.2%
CC(=O)c1ccc(NC(=O)N[C@H]2C[C@@](O)(C(=O)N[C@H](Cc3ccccc3)C(N)=O)C[C@@H](O)[C@@H]2O)cc1 | / | / | / | / | / | 3.9%
CCOCCOc1cccc(C(=O)N2C[C@H](C3CC3)[C@@H](N)C2)c1 | / | / | / | / | / | 41.3%
COCCNC(=O)Nc1ccc2nc(-c3cccs3)c(-c3cccs3)nc2c1 | -53.9* | -3.9% | ? | ? | -2.4% | ?
Cc1ccc(NC(=S)N(Cc2ccc(Br)cc2)Cc2ccc(C(=O)O)cc2)cc1C | -3.9 | -18.7% | 10.4% | ? | -20.2% | 39.8µM*
COC(=O)c1sc(Nc2ccccc2)nc1C | 8.8 | -2.2% | -18.0% | -10.4% | 11.5% | -7.9%
CCC(C)SSc1ncc[nH]1 (stereo not given) | / | / | / | / | / | 19.3µM*
Cc1ccc(Cn2ncc3c(N4CCN(Cc5ccc(Cl)cc5)CC4)ncnc32)cc1 | 13.5 | -2.3% | 18.4µM* | 16.4µM* | -12.0% | -31.5%
COc1ccc(-c2nc(S(=O)(=O)c3ccc(C)cc3)c(NCc3ccccc3)o2)cc1 | / | / | ? | 16.4µM* | / | ?
CCc1nnc(NC(=O)c2nc(SCc3ccccc3F)ncc2Cl)s1 | / | / | -15.8% | 7.7% | / | -15.3%
CCOc1cc(CN2CCN(c3ncccn3)CC2)ccc1OC | -0.4 | 4.0% | -5.7% | -19.6% | 9.0% | -53.3%
COc1ccc(C(=O)OC(C)C(=O)NC2CCCc3ccccc32)cc1OC (stereo not given) | -51.5* | 4.2% | -29.7% | -16.0% | -1.0% | -2.1%
COc1cccc(CN2CCN(C(=O)c3cc(-c4ccccn4)nc4ccc(Cl)cc34)CC2)c1 | 54.2 | -19.4% | ? | 18.4µM* | -1.2% | 0.0%
COc1ccccc1NC(=O)Cc1ccc(-c2ccccc2)cc1 | -79.5* | ? | ? | ? | ? | -17.4%
CCOc1cc(N2CCOCC2)c(OCC)cc1NC(=O)c1ccccc1 | -18.0 | 15.8% | 20.6µM* | 16.4µM* | 9.0% | -13.0%
CCCOc1ccc(C(=O)N(Cc2ccc(N(C)C)cc2)CC2CCCO2)cc1 (stereo not given) | / | / | ? | ? | / | -16.5%
CN1CCN(CCCNC(=O)c2ccc(/C=C3\Oc4ccccc4N(Cc4ccccc4F)C3=O)cc2)CC1 | 61.4 | -8.9% | ? | 20.6µM* | -27.6% | -22.4%
CCn1cc(C2=NC(C)CO2)c2ccccc21 (stereo not given) | -2.9 | 11.2µM* | ? | -27.1% | 10µM* | 9.1%
Cc1ccc(NC(=O)Nc2ccc(F)c(Cl)c2)cc1 | -28.8 | 0.0% | ? | 23.1µM* | -4.4% | 8.2%
Cc1cc(Nc2ccccc2Cl)n2nnnc2n1 | -1.6 | -7.3% | -3.7% | -6.7% | -7.4% | 3.0%
COc1ccc(Cn2c(=O)cc(N)n(-c3ccccc3C)c2=O)cc1 | / | 20.6µM* | ? | ? | 16.4µM* | 164.8%
O=C(N[C@@H](Cc1ccccc1)C(=O)N1CCN(S(=O)(=O)c2ccccc2F)CC1)c1ccco1 | 5.5 | 10.4% | ? | ? | 11.6% | -0.1%
COc1ccc(/C=C/c2cccc[n+]2C)c(O)c1 | -13.1 | 7.9% | ? | 18.4µM* | 5.4% | ?
CCCS(=O)(=O)N1CCN(CC2CC3C=CC2C3)CC1 (stereo not given) | 20.6 | 2.8% | -8.2% | 5.8µM* | 9.3% | ?
